Measured values: the supplement of paper PMC10338343
± gives the standard deviation.

Experiments:
[1] = tested on: MILI (PIWIL2) piRISC loaded with L1MC piRNA (26 nt); assay: pre-steady-state target cleavage rate (min^-1); guide: L1MC piRNA 5'p-UAACUAAAUACUAUGCAAGCUGUAGG; higher = faster piRNA-guided slicing of the target
In short: (§1)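 Cleave-'n-Seq reactions paired 0.1 nM transcribed, DNA-blocked target RNA library with 1 nM active affinity-purified piRISC holding one synthetic guide, plus or minus 500 nM GTSF1 partner protein, in HEPES–potassium acetate buffer at 33 °C for 0–8 or 0–960 min. After sequencing of uncleaved targets and normalisation to depth and weakly complementary targets, the pre-steady-state cleavage rate was taken from a burst-and-steady-state fit. Three trials were pooled, and k3 was capped at 0.0001 min^-1.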

[2] = tested on: EfPiwi piRISC loaded with L1MC piRNA (26 nt); assay: pre-steady-state target cleavage rate (min^-1); auxiliary factor: 500 nM Ephydatia muelleri Gtsf1; guide: L1MC piRNA 5'p-UAACUAAAUACUAUGCAAGCUGUAGG; MIWI and MILI are mouse PIWI proteins and EfPiwi is from a freshwater sponge; tags in brackets are library labels; higher = faster piRNA-guided slicing of the target
In short: as §1

[3] = auxiliary factor: 500 nM mouse GTSF1
[4] = auxiliary factor: none (no GTSF1)

Sequence	pre-steady-state target cleavage rate [1, 3]	pre-steady-state target cleavage rate [1, 4]	pre-steady-state target cleavage rate [2]
UCCUGCUACAGCUUGCAUAGUAUUUAGUUG [g2:g25:cont:t1G]	0.145 ± 0.013	0.0083 ± 0.0024	0.00685 ± 0.0019
UCCUCCUACGCUUGCAUAGUAUUUAGUUA	0.301 ± 0.013	0.0071 ± 0.0018	0.0821 ± 0.021
UCCUCCUACAGCUUGCAAUGUAUUUAGUUA	0.101 ± 0.015	0.00693 ± 0.0023	0.0107 ± 0.0042
UCCUGGAUGUCGUCUGCAUAGUAUUUAGUUA	0.106 ± 0.015	0.00397 ± 0.0027	0.00907 ± 0.0032
UCCUGGAACACCUUGCAUUGUAUUUAGUUA	0.14 ± 0.018	0.00474 ± 0.0027	0.00411 ± 0.0026
UCCUCCUACAGCUUGCAUUGUAUAUAGUUA	0.177 ± 0.018	0.00393 ± 0.0025	0.00608 ± 0.0036
UCCUGGAACAGCUUGCUUACUAUUUAGUUA	0.0834 ± 0.011	0.0029 ± 0.0024	0.00758 ± 0.0029
UCCUGGAACAGCUUGACAUAGUAUUUAGUUA	0.213 ± 0.016	0.00586 ± 0.0022	0.013 ± 0.004
UCCUGGAUGAUGCUUGCAUAGUAUUUAGUUA	0.228 ± 0.023	0.00923 ± 0.0034	0.0738 ± 0.022
UCCUCCAACAGCUUGCUUAGUAUUUAGUUA	0.262 ± 0.017	0.0066 ± 0.0021	0.0148 ± 0.0053
UCCUGGUACAGCUUGCAUAGUAUUUUAGUUA	0.183 ± 0.021	0.0144 ± 0.0062	0.00849 ± 0.0042
UCCUGCUACAGCUUGGAUAGUAUUUAGUAA	0.214 ± 0.032	0.00334 ± 0.0025	0.00465 ± 0.0017
UCCUGCAUGAGCUUGCAUAGUAUUUAGUAA	0.234 ± 0.024	0.00554 ± 0.0022	0.0061 ± 0.0025
UCCUGGAACAGCUUGCAUAGUAUUAUAGUUA	0.149 ± 0.024	0.00335 ± 0.0027	0.0399 ± 0.015
UCCUGCUACAGGAUGCAUAGUAUUUAGUUA	0.271 ± 0.0083	0.00941 ± 0.0024	0.0191 ± 0.0043
UCCUGGAUCAGCUUGCAUAGUAUUCAGUUA	0.179 ± 0.024	0.00376 ± 0.0025	0.00509 ± 0.0019
UCCUCCAACAGCUUGCAUACUAUUUAGUUA	0.0905 ± 0.012	0.00321 ± 0.0025	0.00961 ± 0.0032
UCCUCCUACACGUUGCAUAGUAUUUAGUUA	0.321 ± 0.021	0.00729 ± 0.0026	0.136 ± 0.035
UCCUGGAACAGCGUUGCAUAGUAUUUAGUUA	0.203 ± 0.017	0.0103 ± 0.0025	0.0162 ± 0.0046
UCCUCCUACAGCUUGCAUAGUUUUUAGUUA	0.0632 ± 0.011	0.00455 ± 0.0023	0.00894 ± 0.003
UCCUGGAUGAACUUGCAUAGUAUUUAGUUA	0.128 ± 0.013	0.00751 ± 0.0026	0.0179 ± 0.0064
UCCUGCUACAGCUUGCUUAGUAAUUAGUUA	0.18 ± 0.018	0.00332 ± 0.0026	0.0139 ± 0.0051
UCCUCCUUCAGCUUGGAUAGUAUUUAGUUA	0.242 ± 0.015	0.0086 ± 0.0023	0.0562 ± 0.013
UCCUGGUACAGCUUGCAUAGUAUUUAGAUUA	0.131 ± 0.04	0.00728 ± 0.0036	0.00491 ± 0.0025
UCCUCCAACAGCAUGCAUAGUAUUUAGUUA	0.282 ± 0.016	0.0108 ± 0.0025	0.0161 ± 0.0047
UCCUGGAUGUCCUUGCUUAGUAUUUAGUUA	0.0537 ± 0.0095	0.00574 ± 0.0022	0.00568 ± 0.0037

Sequence	pre-steady-state target cleavage rate [1, 3]	pre-steady-state target cleavage rate [1, 4]	pre-steady-state target cleavage rate [2]
UCCUCCUACAGCAUGCAUAGUAUUUAGUAA	0.231 ± 0.019	0.00366 ± 0.0021	0.00521 ± 0.0023
UCCUGGAUGAGCUUGAAUAGUAUUUAGUUA	0.216 ± 0.011	0.00728 ± 0.0023	0.00419 ± 0.0027
UCCUGGAUGUGCUUGCAUAGUAUUUAGUUA [g2:g20:cont:t1A]	0.142 ± 0.013	0.00984 ± 0.0023	0.015 ± 0.0046
UCCUCCUACAGCUUGGAUAGUAUUUAGUAA	0.208 ± 0.02	0.00459 ± 0.0023	0.00895 ± 0.0035
UCCUGGUACAGCUUGCAUAGUAUCUUAGUUA	0.188 ± 0.031	0.00861 ± 0.0033	0.00588 ± 0.0027
UCCUCCUACAGGUUGCAUACUAUUUAGUUA	0.0492 ± 0.009	0.00246 ± 0.0023	0.00612 ± 0.0018
UCCUCCUACAGCUUGCAUAGUAUUUGGUUA	0.279 ± 0.024	0.00706 ± 0.0026	0.00583 ± 0.0021
UCCUGGUUCAGCUUGCAUAGUAUUUUGUUA	0.16 ± 0.03	0.00444 ± 0.0036	0.00528 ± 0.0032
UCCUGGAUGAGCGUGCAUAGUAUUUAGUUA	0.186 ± 0.018	0.0113 ± 0.003	0.0239 ± 0.0062
UCCUGGAUCAGCUUGCAUAGUAAUUAGUUA	0.233 ± 0.013	0.0101 ± 0.0024	0.0264 ± 0.0082
UCCUCCUACUGCUUGCAUAGUAUUUAGUUA	0.27 ± 0.016	0.00899 ± 0.0022	0.0494 ± 0.015
UCCUCCUACACGAUGCAUAGUAUUUAGUUA	0.267 ± 0.011	0.00666 ± 0.0022	0.0593 ± 0.017
UCCUGCUACAGCUUGCAUAGUAGUUAGUUA	0.127 ± 0.03	0.00253 ± 0.0025	0.00461 ± 0.0015
UCCUGGUACAGCUUGCAUAGUAUUUAGUCA	0.159 ± 0.032	0.00633 ± 0.0029	0.00545 ± 0.0021
UCCUGGUACAGCUUGCAAACUAUUUAGUUA	0.0345 ± 0.007	0.00378 ± 0.0028	0.00276 ± 0.0022
UCCUCCUACAGCUUGCAUAGUAUUUAGUAA	0.246 ± 0.021	0.00585 ± 0.0026	0.0113 ± 0.005
UCCUGGAUGUGGUAGCAUAGUAUUUAGUUA	0.0258 ± 0.011	0.00767 ± 0.0031	0.00356 ± 0.0033
UCCUGGAUGUGCUUGCCUAGUAUUUAGUUA	0.0942 ± 0.011	0.012 ± 0.003	0.00934 ± 0.0027
UCCUGGAUCAGCUUGGAUAGUAUUUAGUAA	0.166 ± 0.019	0.00324 ± 0.0026	0.00463 ± 0.0023
UCCUGGAUCAGCUAUGCAUAGUAUUUAGUUA	0.281 ± 0.019	0.0057 ± 0.0026	0.106 ± 0.02
UCCUGGAUGUGGUUGCAUAGUAUUUAGUAA	0.0925 ± 0.021	0.0105 ± 0.0041	0.11 ± 0.056
UCCUGGAACAGCUAGCAUAGUAUUAAGUUA	0.192 ± 0.015	0.00356 ± 0.0025	0.0146 ± 0.0061
UCCUGGUUGAGCUUGCAUAGUAUUUAGUAA	0.196 ± 0.022	0.00595 ± 0.0027	0.00604 ± 0.0023
UCCUCCUACAGCUAGCAUAGUAUUUAGUAA	0.199 ± 0.023	0.00331 ± 0.0021	0.005 ± 0.0022
UCCUGGAUCUGCUUGCAUACUAUUUAGUUA	0.055 ± 0.0088	0.0043 ± 0.0023	0.00859 ± 0.0023
